In all, about 10,000 compounds went through this assay and about 320 (3.2%) were called active. Only a selection was taken, and actives are over-represented in it overall. Unmarked numbers belong to inactive results. Rule as the data show it: active = CPE inhibition mostly above about 9.1% (no sharp cut-off); inactive = mostly below about 7.2%.
Assay: Dengue virus cytopathic effect inhibitors, cell-based, CPE readout, HTS (AID 540333)
Settings: Dengue virus CPE inhibition in host cells, at 20 µM; stronger effect = higher value

Row | Compound | CPE inhibition
1 | Cc1ccc2[nH]c(=O)c(CN(Cc3cccs3)C(=S)NCc3ccco3)cc2c1 | 5.92%
2 | Cc1cc(C(=O)N2CCN(c3ccc([N+](=O)[O-])cc3)CC2)no1 | inactive
3 | O=C(NCCCN1CCOCC1)c1onc(CSc2ccc(F)c(F)c2)c1C(=O)NCCCN1CCOCC1 | inactive
4 | Cc1ccc(SCCNC(=O)/C=C/c2cccc([N+](=O)[O-])c2)cc1 | 6.54%
5 | CCOC(=O)c1c(C)[nH]c(C=O)c1Cc1cccc(Cl)c1 | 14.8% (active)
6 | O=C(CSc1nc2ccccc2s1)NC1CCCc2ccccc21 (stereo not drawn) | 0.775%
7 | O=C(Nc1nnc(-c2ccc(Cl)cc2)o1)C1=COCCO1 | 0.23%
8 | Cc1ccc(C(=O)O/N=C(\N)c2cccnc2)cc1[N+](=O)[O-] | 1.06%
9 | NNC(=O)c1ccc(COc2cccc3ccccc23)cc1 | 0.845%
10 | CC1CCCC(NC(=O)COC(=O)c2cccc(NS(=O)(=O)/C=C/c3ccccc3)c2)C1C (stereo not drawn) | inactive
11 | Cc1ccc(C2(CCN)CCOC(C(C)C)C2)cc1 (stereo not drawn) | 7.74% (active)
12 | CN(C)c1ccc(/C=C2\SC(=O)N(CC(O)Cn3c4ccccc4c4ccccc43)C2=O)cc1 (stereo not drawn) | 2.39%
13 | CC(C)COP(=O)(c1ccc(N(C)C)cc1)C(Nc1ccccc1)c1ccccc1 (stereo not drawn) | 29.1% (active)
14 | CCOc1cc(/C=N/NC(=O)CSc2nncn2C)ccc1OC(=O)c1ccc(Cl)cc1 | 1.75%
15 | CC(=O)c1ccc(NC(=O)CN2C(=O)/C(=C/C(C)=C/c3ccccc3)SC2=S)cc1 | 0.22%
16 | CC(=O)NN1C(=O)/C(=C/c2ccc(C(C)C)cc2)SC1=S | inactive
17 | CCCCCCCNC(=O)C1(CC2CC(c3cccc(Br)c3)=NO2)CCNCC1 (stereo not drawn) | inactive
18 | CCCN1C(=O)/C(=N\OCC(=O)NC23CC4CC(CC(C4)C2)C3)c2ccccc21 | 22.5% (active)
19 | COc1ccccc1C(NC(=O)C1CCCCC1)c1c(O)ccc2ccccc12 (stereo not drawn) | 0.755%
20 | O=C(COC(=O)CC1c2ccccc2CCN1S(=O)(=O)c1ccccc1)Nc1ccccc1 (stereo not drawn) | 0.325%
21 | Cc1cc(C)nc(Sc2ccc([N+](=O)[O-])cc2[N+](=O)[O-])n1 | 14.6% (active)
22 | COc1ccc(NC(=O)c2ccc(C#N)cc2)cc1NS(=O)(=O)c1ccc(F)cc1 | inactive

Row | Compound | CPE inhibition
23 | CC(C(=O)NC1CCCc2ccccc21)N1CCN(c2ccc(F)cc2)CC1 (stereo not drawn) | 0.305%
24 | COc1cc(/C=C2/C(=O)NN(c3cccc(C)c3)C2=O)ccc1OC(=O)c1ccco1 | 8.68%
25 | Cc1ccc(S(=O)(=O)N2CCCCCC2)cc1[N+](=O)[O-] | inactive
26 | CCCN1C(=O)/C(=N\OCC(=O)Nc2ccc(C(C)C)cc2)c2ccccc21 | 8.8%
27 | Cc1ccc(SCC(=O)c2c(C)[nH]c3ccccc23)cc1 | inactive
28 | O=C(COc1ccccc1-c1ccccc1)NCCN1C(=O)S/C(=C\c2cccnc2)C1=O | 2.91%
29 | CCOC(=O)[C@@H]1[C@H]2COc3ccc(Br)cc3[C@@H]2N2C(=O)N(c3ccc(OC)cc3)C(=O)[C@]12C | 1.7%
30 | CSCCC(NC(=O)c1ccc(Cl)cc1)C(=O)OCC(=O)Nc1cc(Cl)ccc1C (stereo not drawn) | 0.1%
31 | O=Cc1ccc(OC2OCCOC2Oc2ccc(C=O)cc2)cc1 (stereo not drawn) | 15.4% (active)
32 | O=C1N(c2ccccc2)C(c2ccc(Cl)cc2)N2CCCN12 (stereo not drawn) | 0.355%
33 | O=C(COC(=O)Cc1ccsc1)NC(c1ccccc1)c1ccccc1 | inactive
34 | N#Cc1ccc(C23CC4(C2)[C@H](CN(P(=O)(c2ccccc2)c2ccccc2)[C@@H]4c2ccccc2)C3c2ccc(Cl)nc2)cc1 (stereo partly drawn) | 18.1% (active)
35 | CCOC(=O)C1=C(C)NC(=S)NC1/C=C/c1ccccc1 (stereo not drawn) | inactive
36 | COC(=O)Cc1ccc(NC(=S)N2CCN(c3cccc(O)c3)CC2)cc1 | 0.105%
37 | CCOC(=O)c1ccc(-c2ccc(C3Nc4ccccc4C(=O)N3O)o2)cc1 (stereo not drawn) | 0.8%
38 | O=[N+]([O-])c1cc2oc3c(c2c(C=NCc2ccncc2)c1O)CCCC3 | 1.15%
39 | CC(C)OC(=O)c1c(NC(=O)CCC(=O)O)sc2c1CCCCC2 | inactive
40 | O=C(NC(=S)Nc1ccc(Cc2ccncc2)cc1)c1ccccc1 | 0.355%
41 | C[C@@]12C(=O)Nc3ccc(Br)cc3C(=O)N1[C@H]1c3cc(Cl)ccc3OC[C@@H]1[C@@H]2c1ccccc1 | 18.8% (active)
42 | CC1=C(C(=O)Nc2ccc(F)c(F)c2)C(c2cccs2)NC(=S)N1 (stereo not drawn) | 0.675%
43 | CCC(C)NC(=S)N1CCN(C(c2ccccc2)c2ccccc2)CC1 (stereo not drawn) | 11% (active)
44 | CCC(=O)N/N=C(\C)CC(=O)Nc1ccccc1-c1ccccc1 | inactive

Row | Compound | CPE inhibition
45 | Cc1ccc([N+](=O)[O-])cc1S(=O)(=O)NCCc1c(C)[nH]c2c(C)cccc12 | 0.035%
46 | O=C(Nc1nnc(C2CC2)s1)c1cc([N+](=O)[O-])ccc1N1CCCCC1 | inactive
47 | Cc1ccc(CCNC(=O)CN(C)S(=O)(=O)c2cnc[nH]2)cc1 | inactive
48 | Cc1ccccc1-c1ccc(C(=O)NCc2ccccc2)o1 | inactive
49 | O=C(CCC(=O)N1CCN(S(=O)(=O)c2ccc(Cl)cc2)CC1)NCc1ccccc1 | 0.355%
50 | CCOC(=O)N(NC(=O)C(O)(c1ccccc1)c1ccccc1)c1ccccc1 | 2.6%
51 | CCN1C(=O)[C@H]2[C@@H](c3ccc(C)cc3)N3C(=O)N(c4ccccc4)C(=O)[C@@]3(CC)[C@H]2C1=O | inactive
52 | Nc1nccnc1C(=O)OCC(=O)Nc1cccc(S(=O)(=O)N2CCCCC2)c1 | inactive
53 | Cc1ccc(NS(=O)(=O)c2ccc3c(c2)C(=O)c2ccccc2C3=O)c(C)c1 | 4.82%
54 | Cn1cccc1CC(=O)N/N=C/C=C/c1ccccc1 | 0.02%
55 | O=C1CN(C(=O)CSc2nnc(Nc3ccccc3)s2)c2ccccc2N1 | inactive
56 | O=C(CSc1nnc(SCc2cccc3ccccc23)s1)N/N=C/c1c[nH]c2ccccc12 | 23.8% (active)
57 | CCOC(=O)c1c(C(F)(F)F)cc(-c2ccc(F)cc2)nc1C | inactive
58 | COc1ccc(N2CCN(CC(=O)Nc3sccc3C#N)CC2)cc1 | inactive
59 | O=C1CN(C(=O)CSc2nnc3ccccn23)c2ccccc2N1 | 0.845%
60 | CCCCNC(=O)c1onc(CSc2ccc(F)c(F)c2)c1C(=O)NCCCC | 11.5% (active)
61 | CCOc1ccc(NCc2nnc(SCc3ccc(Cl)cc3)n2-c2ccccc2)cc1 | 15.5% (active)
62 | Cc1ccc(/C=C2\SC(=S)N(CCCC(=O)Nc3nccs3)C2=O)cc1 | 0.46%
63 | NC(=O)CC(NC(=O)Cc1cccc2ccccc12)c1ccc(NCc2ccccc2)c([N+](=O)[O-])c1 (stereo not drawn) | 2.03%
64 | COc1cc(/C=C2\C(=O)N(c3ccccc3)N=C2C)ccc1Oc1ccc([N+](=O)[O-])cc1[N+](=O)[O-] | 12.3% (active)
65 | O=C1CSC(=S)N1N=C1CCCCCC1 | inactive
66 | CSc1ccc(/C=C(\C#N)C(=O)NC2CCCCC2C)cc1 (stereo not drawn) | 18.5% (active)

Row | Compound | CPE inhibition
67 | CN(c1ccccc1)S(=O)(=O)c1ccc(Cl)c(C(=O)NCCc2c[nH]c3ccccc23)c1 | 2.39%
68 | COC(=O)c1ccc(CSc2nnc(NC(=O)C3CC(=O)N(Cc4ccc(C)cc4)C3)s2)cc1 (stereo not drawn) | 0.19%
69 | O=C(/C=C/c1ccc(Br)cc1)NC(=S)Nc1ccc(S(=O)(=O)Nc2nccs2)cc1 | inactive
70 | COC(=O)c1cc(NC(=S)NCc2ccc(Cl)cc2)cc(C(=O)OC)c1 | 13.6% (active)
71 | Fc1ccc(NC(=S)N2CCCC2)cc1Cl | 0.335%
72 | O=C(NCc1nnc(SCc2ccc(F)cc2)n1-c1ccc(F)cc1)C12CC3CC(CC(C3)C1)C2 | 9.94% (active)
73 | Cc1ccc(NC(=O)C(OC(=O)c2ccc(F)cc2)c2ccccc2)cc1Cl (stereo not drawn) | 1.61%
74 | CC1c2ccccc2SC(CCCN(C)C)c2ccccc21 (stereo not drawn) | inactive
75 | Cc1cc(-c2n[nH]c(=S)n2/N=C/c2cccc([N+](=O)[O-])c2)n[nH]1 | 0.265%
76 | CCOC1OC(=O)C(Cl)=C1Nc1ccc(C)cc1C (stereo not drawn) | 0.385%
77 | COC(=O)CCC(=O)NC(=S)Nc1ccc(S(=O)(=O)Nc2cc(OC)nc(OC)n2)cc1 | 1.88%
78 | CCn1cc([N+](=O)[O-])c(C(=O)N2N=C(c3ccc(O)c(OC)c3)CC2c2ccccc2O)n1 (stereo not drawn) | 2.17%
79 | Fc1ccc(CSc2ncnc3scc(-c4ccccc4)c23)cc1 | 1.17%
80 | CCn1c(SCC(=O)N/N=C/c2c[nH]c3ccccc23)nnc1-c1ccc(Cl)cc1 | 1.47%
81 | COc1ccccc1NC(=O)c1c(Nc2ccccc2C)sc(C(=O)Nc2cccc(Cl)c2)c1N | 0.08%
82 | CCOC(=O)N1CCN(CC(O)COc2ccc(C)cc2C(C)(C)C)CC1 (stereo not drawn) | 2.44%
83 | Cc1ccc(COc2cccc3c2CCN(Cc2ccc(F)cc2)C3=O)cc1 | 23% (active)
84 | COC(=O)C1(CC2CC(c3ccncc3)=NO2)CCN(C(=O)OC(C)(C)C)CC1 (stereo not drawn) | inactive
85 | CC(C)(C)NC(=O)C(c1cccs1)N(CC1CCCO1)C(=O)c1ccc(-c2ccccc2)[nH]1 (stereo not drawn) | 28.6% (active)
86 | CC(C)(C)[C@H]1C=C(C(=O)Nc2ccccc2)O[C@@H](OCCCCO)C1 | inactive
87 | COc1ccc(CCN2C(=O)NC(NC(C)=O)(C(F)(F)F)C2=O)cc1OC (stereo not drawn) | 0.945%
88 | O=C1C=C(c2ccccc2)C[C@@H](c2ccc3c(c2)OCO3)C1 | 0.36%

Reference: PubChem BioAssay AID540333 (Southern Research Specialized Biocontainment Screening …, 2011)
